Results taken from PubChem BioAssay (Tox21).
Records with an inconclusive call do not appear. Active and inactive are the calls of the source. Unless noted, calls come from the whole dose curve; as a rule, active = well fitted curve in the direction sought with a large enough effect in the repeat runs; inconclusive = weak or mixed curves; inactive = no such curve, though single readings can be large; an effect the other way counts as inactive or inconclusive.

Assays:
[1] = qHTS assay to identify small molecule antagonists of the TGF-beta/Smad signaling pathway - cell viability counter screen (AID 1346824); note: nearly all actives have a fitted effect of over 50% in size
How it was run: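 Cytotoxicity counter-screen run in the same wells as the beta-lactamase Smad reporter read: CellTiter-Glo luminescence after 30 min at room temperature. HEK 293T SBE-bla cells had 5 hr compound exposure at 37 C with TGF-beta1 (0.25 ng/mL stock).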

[2] = qHTS assay to identify small molecule agonists of the TGF-beta/Smad signaling pathway (AID 1346859; active = well fitted activation curve with a large enough effect in the signal ratio in the repeat runs, not every such curve was filed as active; the % refers to the signal ratio; note: series mostly up to about 77 µM)
How it was run: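 HEK 293T cells stably carrying a beta-lactamase reporter driven by the Smad binding element were seeded overnight, exposed to DMSO-dissolved compounds for 5 hr at 37 C, 5% CO2, then loaded with FRET substrate for 2 hr at room temperature.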

[3] = biological target: Thyrotropin-releasing hormone receptor (Homo sapiens) (UniProt P34981); assay: qHTS assay to identify small molecule antagonists of the thyrotropin-releasing hormone receptor (TRHR) signaling pathway (AID 1346877; active = well fitted inhibition curve with a large enough effect in the repeat runs, not every such curve was filed as active; note: series mostly up to about 51 µM)
Chain of Thyrotropin-releasing hormone receptor (Homo sapiens) (P34981 whole entry, looked up): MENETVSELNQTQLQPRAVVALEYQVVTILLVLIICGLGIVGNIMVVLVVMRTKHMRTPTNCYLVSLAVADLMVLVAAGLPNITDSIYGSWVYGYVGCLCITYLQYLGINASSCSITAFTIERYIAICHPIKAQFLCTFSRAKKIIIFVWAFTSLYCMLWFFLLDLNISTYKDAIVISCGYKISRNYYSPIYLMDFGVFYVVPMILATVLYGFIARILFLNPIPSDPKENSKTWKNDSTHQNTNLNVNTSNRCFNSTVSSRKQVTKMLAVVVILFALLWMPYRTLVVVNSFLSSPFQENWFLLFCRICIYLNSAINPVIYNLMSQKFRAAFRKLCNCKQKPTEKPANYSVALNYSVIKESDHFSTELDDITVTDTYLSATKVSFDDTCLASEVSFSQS
How it was run: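 In this cell-based calcium flux format, HEK293 cells expressing TRHR received test compound for 5 min before the agonist TRH (1 nM final). Dye loading lasted 2 h at 37 °C.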

[4] = biological target: Thyrotropin-releasing hormone receptor (Homo sapiens) (UniProt P34981); assay: qHTS assay to identify small molecule agonists of the thyrotropin-releasing hormone receptor (TRHR) signaling pathway (AID 1346891; calls by dose curve; note: series mostly up to about 58 µM)
How it was run: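 TRHR-expressing HEK293 cells were plated 18 h at 37 °C/5% CO2, loaded with calcium dye 2 h at 37 °C, then given compound in DMSO; fluorescence was read kinetically for 3 min at 1 s intervals.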

[5] = Human pregnane X receptor (PXR) small molecule agonists, qHTS cell viability counter screen (AID 1346977); note: nearly all actives have a fitted effect of over 50% in size
How it was run: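 PXR-Luc HepG2 cells in medium with 5% charcoal-stripped FBS were pre-incubated 5hr, then exposed to compounds for 24hr at 37C. Viability was read in the same wells by CellTiter-Fluor fluorescence, reagent added after 23hr with a 1hr incubation.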

[6] = Caspase-3/7 induction in HepG2 cells by small molecules, qHTS assay (AID 1346978); note: nearly all actives have a fitted effect of over 15% in size
How it was run: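 Caspase-3/7 induction was measured by Caspase-Glo 3/7 luminescence (30 min, room temperature) after a 17 hr compound exposure of wild-type HepG2 cells seeded at 2,000 per well and pre-incubated 5 hr.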

[7] = Caspase-3/7 induction in CHO-K1 cells by small molecules, qHTS cell viability counter screen (AID 1346979); note: nearly all actives have a fitted effect of over 35% in size
How it was run: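 Wild-type CHO-K1 cells were seeded at 1,500 per well, rested 5hr at 37 C, then exposed to compounds in DMSO. After 16hr, CellTiter-Fluor reagent was added and fluorescence read 1hr later as the viability measure.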

[8] = Caspase-3/7 induction in CHO-K1 cells by small molecules, qHTS assay (AID 1346980); note: nearly all actives have a fitted effect of over 15% in size
How it was run: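 Luminescent Caspase-Glo 3/7 read (30min, room temperature) quantified apoptosis induction. Cells were wild-type CHO-K1, treated with compound for 17hr at 37 C and 5% CO2.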

[9] = Caspase-3/7 induction in HepG2 cells by small molecules, qHTS cell viability counter screen (AID 1346981); note: series mostly up to about 92 µM; nearly all actives have a fitted effect of over 30% in size
How it was run: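 Counter screen for cytotoxicity: HepG2 exposed 16 hr to compounds, then CellTiter-Fluor viability signal (fluorescence, 1 hr reagent incubation).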

[10] = qHTS assay to identify small molecule agonists of the TGF-beta/Smad signaling pathway - cell viability counter screen (AID 1346829); note: top concentration of the series differs between compounds; nearly all actives have a fitted effect of over 45% in size
How it was run: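 SBE-bla HEK 293T cells plated overnight, compound exposure 5 hr at 37 C. Viability read in the same wells by CellTiter-Glo luminescence after 30 min at room temperature, following the beta-lactamase read.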

Measured: Potency

O=S(=O)(O)c1cc(O)ccc1O
not listed: [10]
inactive: all other assays above

O=P(O)(O)OCC(O)CO (configuration not stated)
not listed: [3] | [4] | [5]
inactive: all other assays above

C=C[Si](C)(C)O[Si](C)(C)C=C
inactive: [1] | [10] | [2] | [5] | [7] | [9]

COc1cc2c3cc1Oc1cc(ccc1O)C[C@@H]1c4c(cc(OC)c(O)c4Oc4ccc(cc4)C[C@@H]3N(C)CC2)CC[N+]1(C)C
not listed: [3] | [4]
inactive: all other assays above

C=C(C)C(=O)OC
not listed: [3] | [4]
inactive: all other assays above

CCCCCCCCCCCCCCCCCCN(C)C
not listed: [3] | [4] | [5]
inactive: all other assays above

CCCCCCCC/C=C\CCCCCCCC(=O)OC[C@@H](O)[C@H]1OC[C@H](O)[C@H]1O
not listed: [3] | [4] | [5]
inactive: all other assays above

O=C(O)C(=O)Nc1cccc(-c2nn[nH]n2)c1
not listed: [3] | [4]
inactive: all other assays above

CCC1COC(=O)O1 (configuration not stated)
not listed: [1]
inactive: all other assays above

CC(C)SCc1ccco1
not listed: [1] | [9]
inactive: all other assays above

CCN(CCO)c1cccc(C)c1
not listed: [10]
inactive: all other assays above

Cc1cccc(C(=O)O)c1[N+](=O)[O-]
not listed: [1]
inactive: all other assays above

CC(=O)OC(C(=O)c1ccccc1)c1ccccc1 (configuration not stated)
inactive: [1] | [2] | [5] | [7] | [8] | [9]

NC(=O)C1(N2CCCCC2)CCN(CCCC(=O)c2ccc(F)cc2)CC1
not listed: [3] | [4] | [10]
inactive: all other assays above

O=C1c2ccccc2-c2ccccc21
not listed: [10]
inactive: all other assays above

CN[C@@H]1[C@H](O)[C@H](NC)[C@H]2O[C@@]3(O)C(=O)C[C@@H](C)O[C@H]3O[C@@H]2[C@H]1O
inactive: [1] | [2] | [6] | [7] | [9]
